High-throughput results deposited in PubChem by National Center for Advancing Translational Sciences (NCATS).
Shown are actives, neighbours in structure and some others; about 21% of the full set was active somewhere.
Shiga toxin inh: A qHTS for Small Molecule Inhibitors of Shiga Toxin; AID 2315, 2010; Vero cells, Shiga toxin protein synthesis inhibition reporter; 290,000 tested, 9.2% active; inhibition, % at 38.7 µM; in the data active = inhibition mostly above about 28%, no sharp cut-off; inactive = mostly below about 43%; note: 0% is about no effect
Cycloheximide cs: Cycloheximide Counterscreen for Small Molecule Inhibitors of Shiga Toxin | cell reporter, cycloheximide protein synthesis inhibition counterscreen | max response, % | 300,000 tested, 12% active | AID 2314, 2010; in the data active = max response mostly above about 13%, no sharp cut-off; inactive = mostly below about 14%; note: read at 38.3 µM for the half of the compounds with a filed dose; 0% is about no effect
Pf growth 96h: Primary qHTS for delayed death inhibitors of the malarial parasite plastid, 96 hour incubation. AID 504834, 2011. 320,000 tested, 6.9% active. Potency, µM (series often up to 28.7 µM), inactives show at the top dose activity change, negative = inhibition, hits mostly inhibitors. P. falciparum luciferase reporter growth, 96 h; note: potency is the fitted concentration of half-maximal effect; % is set by controls: 0 for no effect and ±100 for the full control effect
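Erythrocytes infected with luciferase-expressing P. falciparum were dispensed at 2% hematocrit and 0.05% parasitemia (final), then incubated with compounds 96 hours at 37 C in 5% CO2. Luminescence after detection reagent addition reported growth.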
Pf growth 48h: Primary qHTS for delayed death inhibitors of the malarial parasite plastid, 48 hour incubation. P. falciparum luciferase growth in erythrocytes, 48 h. Potency, µM (highest dose often 28.7 µM), without a hit: at the top dose activity change, negative = inhibition, usual class: inhibitors. 310,000 tested, 5.9% active. AID 504832, 2011; note: potency is the fitted concentration of half-maximal effect; % is set by controls: 0 for no effect and ±100 for the full control effect
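Parasite viability was followed by luminescence of a genomically integrated firefly luciferase. Cultures held 0.1% parasitemia at 2% hematocrit (final), incubated under 5% CO2 at 37 C.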
* hit, by the source's call. Unless noted, calls come from the whole dose curve; as a rule, active = well fitted inhibition curve with a large enough effect; inconclusive = small, poorly fitted or top-dose-only effect, or another doubt; inactive = no such curve, though single readings can be large or run the other way.

Screening COc1ccc(NC2CC(=O)N(C(C)C)C2=O)cc1 (stereo unspecified) returned Shiga toxin inh 22.6, Cycloheximide cs 8.0, Pf growth 96h 23.5% and Pf growth 48h 16.3%.
`COc1ccc(S(=O)(=O)Nc2cccc(-c3ccc(N4CCCCCC4)nn3)c2)c(OC)c1` gave Shiga toxin inh 60.3*, Cycloheximide cs 53.0*, Pf growth 96h inconclusive and Pf growth 48h -3.7%.
Screening CN1CCN(c2ccccc2NC(=O)COc2ccc(Br)cc2)CC1 returned Shiga toxin inh -18.6, Cycloheximide cs -2.2 and Pf growth 96h 1.85µM*.
Screening Cc1cc(O)c(NC(=O)c2cccc([N+](=O)[O-])c2)cc1C returned Shiga toxin inh 46.6*, Cycloheximide cs 22.0*, Pf growth 96h 48.4% and Pf growth 48h -3.2%.
`CNS(=O)(=O)c1ccc2nc(NC(=O)/C=C/c3ccco3)sc2c1` gave Shiga toxin inh 25.9, Cycloheximide cs 12.9, Pf growth 96h 21.5% and Pf growth 48h 0.7%.
COc1ccc(CN2CC(C(N)=O)Oc3ccccc32)cc1F (stereo unspecified) was read as Shiga toxin inh -8.0, Cycloheximide cs 1.8, Pf growth 96h 11.4% and Pf growth 48h 18.8%.
Screening Cc1ccc(C[n+]2cccc(-c3ccccc3)c2)c(C)c1 returned Shiga toxin inh -13.8, Cycloheximide cs -3.9, Pf growth 96h 0.329µM* and Pf growth 48h 0.928µM*.
COc1ccc(NC(=O)c2ccc(S(=O)(=O)N(C)c3ccccc3)cc2)cn1 was read as Shiga toxin inh 15.6, Cycloheximide cs 14.6, Pf growth 96h inconclusive and Pf growth 48h inconclusive.
`Cc1cc(C(=O)Cn2nnc3ccccc3c2=O)c(C)n1-c1ccccc1F` gave Shiga toxin inh 29.4, Cycloheximide cs 45.9* and Pf growth 48h 257.6%.
Screening O=C(NCc1ccccc1)c1ccc(CN2CCOCC2)cc1 returned Shiga toxin inh 51.0, Cycloheximide cs 12.5, Pf growth 96h 126.3% and Pf growth 48h 55.0%.
`c1ccc(CN(Cc2ccco2)C(c2ccncc2)c2nnnn2C2CCCC2)cc1` (stereo unspecified) gave Shiga toxin inh -4.1, Cycloheximide cs 1.3, Pf growth 96h 10.4µM* and Pf growth 48h inconclusive.
`O=C(NCC(=O)N1CCCCC1)c1sc2ccccc2c1Cl` gave Pf growth 96h 17.4% and Pf growth 48h -10.2%.
CCOc1cc(C2NC(=O)CCC2[N+](=O)[O-])cc(Br)c1OC (stereo unspecified) was read as Shiga toxin inh -9.5, Cycloheximide cs -5.2, Pf growth 96h 4.3% and Pf growth 48h 3.7%.
For CC1CCCCC1NC(=O)CCC(=O)N1CCOc2ccc(Cl)cc21 (stereo unspecified) the results were Shiga toxin inh -3.7, Cycloheximide cs -10.8, Pf growth 96h inconclusive and Pf growth 48h 6.2%.
Screening CC(=O)NCC1CCN(C(=O)C2CCC(=O)N(CCc3cccc(F)c3)C2)CC1 (stereo unspecified) returned Shiga toxin inh -6.2, Cycloheximide cs -3.6, Pf growth 96h 13.1µM* and Pf growth 48h 24.6%.
Screening Cn1c(O)c(C=Nc2ccc(Br)cc2)sc1=O returned Shiga toxin inh 80.4*, Cycloheximide cs 45.4*, Pf growth 96h 114.4% and Pf growth 48h 50.9%.
`Cc1ccccc1NCc1ccc([N+](=O)[O-])s1` gave Shiga toxin inh -1.1, Cycloheximide cs 14.0*, Pf growth 96h inconclusive and Pf growth 48h 10.9%.
C[n+]1cc[nH]c1SCC(=O)c1ccc(Cl)cc1 was read as Shiga toxin inh 63.4, Cycloheximide cs 31.1*, Pf growth 96h -0.4% and Pf growth 48h 47.5%.
For COc1cccc(NC(=O)CSc2nncn2N)c1 the results were Shiga toxin inh 22.5, Cycloheximide cs 8.1, Pf growth 96h inconclusive and Pf growth 48h 24.9%.
For Cc1cccc(OCC(=O)Nc2ccc(S(=O)(=O)Nc3onc(C)c3C)cc2)c1C the results were Shiga toxin inh -2.7, Cycloheximide cs 6.5, Pf growth 96h inconclusive and Pf growth 48h 0.0%.
`CN(CC(=O)NC1CCCc2ccccc21)S(=O)(=O)c1cccs1` (stereo unspecified) gave Shiga toxin inh -6.5, Cycloheximide cs 2.1, Pf growth 96h inconclusive and Pf growth 48h -10.6%.
For O=C(CSc1nc(-c2ccccc2)nn1C(=O)c1ccccc1)Nc1cccc([N+](=O)[O-])c1 the results were Shiga toxin inh 1.3, Cycloheximide cs 18.4, Pf growth 96h 22.4% and Pf growth 48h 5.4%.
`CSc1nc2ccc(NC(=O)c3ccco3)cc2s1` gave Shiga toxin inh 56.6*, Cycloheximide cs 35.5*, Pf growth 96h inconclusive and Pf growth 48h inconclusive.
O=C(CC1CC2CCC1C2)Nc1nc(-c2ccccn2)cs1 (stereo unspecified) was read as Shiga toxin inh 78.4*, Cycloheximide cs 46.4*, Pf growth 96h 4.65µM* and Pf growth 48h 2.62µM*.
`Cc1nn(-c2ccccc2)c2nc(C(Cl)(Cl)Cl)[nH]c(=O)c12` gave Shiga toxin inh -14.2, Cycloheximide cs 0.9, Pf growth 96h -16.2% and Pf growth 48h -27.2%.
Screening COc1ccc(OCCOC(=O)c2cccc(-n3cnnn3)c2)cc1 returned Shiga toxin inh 14.2, Cycloheximide cs 14.2*, Pf growth 96h 14.7µM* and Pf growth 48h 53.3%.
For COc1ccc2oc(C(=O)OCC(=O)NCc3ccccc3OC)c(C)c2c1 the results were Pf growth 96h -7.5% and Pf growth 48h -1.2%.
`N#CCSc1ccccc1NC(=O)CN1C(=O)C2CC=CCC2C1=O` (stereo unspecified) gave Pf growth 96h 2.3% and Pf growth 48h -0.6%.
C[N+]1(C)CCC[C@H]1C(=O)[O-] was read as Shiga toxin inh -4.8 and Cycloheximide cs -3.7.
`CCN1CCCC1CNCC(O)COc1ccc(C(C)(C)C)cc1C` (stereo unspecified) gave Shiga toxin inh -30.3, Cycloheximide cs -2.2, Pf growth 96h 11.7µM* and Pf growth 48h 10.4µM*.
`Nc1nsnc1C(=O)NCCO` gave Shiga toxin inh 2.2, Cycloheximide cs -1.1, Pf growth 96h 2.33µM* and Pf growth 48h 16.8%.
For CC1=NN(C(N)=S)C(=O)C1N=Nc1ccc(F)cc1 (stereo unspecified) the results were Shiga toxin inh 65.7*, Cycloheximide cs 25.2*, Pf growth 96h 19.2% and Pf growth 48h 1.85µM*.
For O=C(Nc1ccc2c(c1)OCO2)O[C@@H]1C[C@H]2CCC(=O)N3CC[C@@H](C1)[C@@H]23 the results were Shiga toxin inh 2.4, Cycloheximide cs 2.9, Pf growth 96h inconclusive and Pf growth 48h inconclusive.
CCOc1ccc2[nH]c(=O)c(CN(Cc3nnnn3Cc3ccco3)C3CCCCC3)cc2c1 was read as Shiga toxin inh -17.2, Cycloheximide cs 6.4, Pf growth 96h 21.8% and Pf growth 48h 11.7µM*.
`Cc1cc(C)cc(N(CC(=O)N2CCCCCC2)S(C)(=O)=O)c1` gave Shiga toxin inh -2.0, Cycloheximide cs -1.7, Pf growth 96h 6.5% and Pf growth 48h 12.6%.
CS(=O)(=O)N(CC(=O)Nc1ccc(CC#N)cc1)c1ccc(C23CC4CC(CC(C4)C2)C3)cc1 was read as Shiga toxin inh 77.1*, Cycloheximide cs 22.0*, Pf growth 96h inconclusive and Pf growth 48h 10.4µM*.
